These results are taken from PubChem BioAssay.

A number with no mark means an inactive call. Activity calls are given as the source filed them. Cut-off read from the data, not from the text of the source, unless noted: active = inhibition above about 25%; inactive = the rest.

In general, inhibition refers to the relative decrease from the control value, in per cent.

For one assay, the target named is Nuclear receptor coactivator 1 (Homo sapiens) (UniProt Q15788). The experiment in a line: SRC1 coactivator transcriptional activity inhibitors, confirmation, cell-based, luminescence, quadruplicate (AID 588820;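 active = mean inhibition above 46.68%, the untreated control wells mean plus 3 SD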;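 note: 0% = DMSO wells and 100% = gossypol 36 µM treated wells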). The following applies: HEK293 GAL4-SRC1 luciferase reporter, at 3.6 µM, active compounds read high. On the technique in general: In a reporter assay the amount or activity of a reporter protein is the signal.
Nuclear receptor coactivator 1 (Homo sapiens), sequence (Q15788 whole entry, looked up, the tested form may be a part): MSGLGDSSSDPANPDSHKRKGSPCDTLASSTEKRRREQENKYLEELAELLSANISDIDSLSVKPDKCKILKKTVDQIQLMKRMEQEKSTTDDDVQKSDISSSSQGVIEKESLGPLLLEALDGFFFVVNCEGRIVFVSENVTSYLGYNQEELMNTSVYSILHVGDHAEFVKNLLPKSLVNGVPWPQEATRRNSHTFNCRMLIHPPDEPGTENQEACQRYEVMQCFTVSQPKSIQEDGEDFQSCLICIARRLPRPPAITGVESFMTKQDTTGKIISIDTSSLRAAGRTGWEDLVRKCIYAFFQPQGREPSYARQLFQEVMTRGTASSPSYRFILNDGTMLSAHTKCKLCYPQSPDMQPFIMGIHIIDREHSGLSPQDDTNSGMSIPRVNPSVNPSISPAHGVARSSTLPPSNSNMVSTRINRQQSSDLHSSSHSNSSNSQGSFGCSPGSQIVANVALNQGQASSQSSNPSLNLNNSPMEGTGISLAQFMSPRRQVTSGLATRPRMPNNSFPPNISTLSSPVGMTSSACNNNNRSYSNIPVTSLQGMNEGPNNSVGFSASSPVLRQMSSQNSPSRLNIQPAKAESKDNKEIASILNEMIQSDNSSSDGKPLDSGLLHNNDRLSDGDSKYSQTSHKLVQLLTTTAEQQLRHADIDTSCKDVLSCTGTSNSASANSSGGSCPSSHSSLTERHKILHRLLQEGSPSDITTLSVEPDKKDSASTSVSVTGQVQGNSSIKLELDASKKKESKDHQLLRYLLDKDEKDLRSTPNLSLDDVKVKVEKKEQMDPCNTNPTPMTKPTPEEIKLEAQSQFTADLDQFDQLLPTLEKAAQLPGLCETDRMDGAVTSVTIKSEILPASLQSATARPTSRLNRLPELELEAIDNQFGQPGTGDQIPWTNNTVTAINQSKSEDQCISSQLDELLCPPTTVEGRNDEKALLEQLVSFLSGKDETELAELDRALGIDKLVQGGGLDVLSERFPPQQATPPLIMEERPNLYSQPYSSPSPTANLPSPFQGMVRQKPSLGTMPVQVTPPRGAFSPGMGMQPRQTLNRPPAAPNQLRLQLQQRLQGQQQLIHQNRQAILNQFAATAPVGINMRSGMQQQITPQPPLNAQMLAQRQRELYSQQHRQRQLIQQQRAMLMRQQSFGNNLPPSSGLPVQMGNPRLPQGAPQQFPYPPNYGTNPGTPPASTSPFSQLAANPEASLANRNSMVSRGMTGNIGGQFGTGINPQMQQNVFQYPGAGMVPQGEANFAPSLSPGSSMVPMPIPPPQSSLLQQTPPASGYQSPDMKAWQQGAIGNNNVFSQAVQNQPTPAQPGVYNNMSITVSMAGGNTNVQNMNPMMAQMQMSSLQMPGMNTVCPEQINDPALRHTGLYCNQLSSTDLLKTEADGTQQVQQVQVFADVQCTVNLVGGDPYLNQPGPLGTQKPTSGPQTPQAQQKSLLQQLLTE
With `COc1ccc(-n2c(=S)[nH]c3cc(C(=O)Nc4ccc(F)cc4)ccc3c2=O)c(OC)c1`, the inhibition is 26.5%.

Take `CC1CCc2c(sc(NC(=O)c3cccs3)c2C(=O)O)C1` (stereo not given): the inhibition is 11.8%.

`Cc1nc2ccc(NC(=O)c3ccc(Cl)c(S(=O)(=O)N(C)c4ccccc4)c3)cc2s1`: the inhibition was 3.35%.

Regarding `CCCCNc1nc2c(c(=O)n(C)c(=O)n2C)n1Cc1cccc(OC)c1`, the inhibition was 16.8%.

With `O=C(Nc1cccnc1)c1ccc(C(=O)Nc2cccnc2)cc1`, the inhibition was 23.3%.

In the case of `CN(Cc1ccccc1)c1ncnc(N)c1[N+](=O)[O-]`, the inhibition is 38.4%.

Turning to `CCn1ccnc1CN(C)Cc1cn[nH]c1-c1ccc(OC)c(F)c1`, the inhibition is 34.3%.

Take `CCCCC(=O)NC(c1ccc(C(C)C)cc1)c1ccc2cccnc2c1O` (stereo not given): the inhibition is 58.2% (active).

Consider `CCCCCCCCCCCCCCCC[n+]1cccc2ccccc21`, for which the inhibition is 39.9%.

For the compound `O=C1CC(c2ccc3c(c2)OCO3)Sc2nc3ccccc3n21` (stereo not given), the inhibition is -110%.

Consider `O=c1[nH]cc(F)c(=O)[nH]1`, for which the inhibition was 8.56%.

On to `CC[n+]1ccccc1/C=C/c1ccc(N(C)C)cc1`, for which the inhibition was 15.4%.

Take `CC(=O)N1CCN(c2ncnc3ccccc23)CC1`: the inhibition was 45.1%.

As for `Cc1cc(=O)[nH]c(Nc2cccc(C(F)(F)F)c2)n1`, the inhibition was 49.4% (active).

As for `COc1cccc(CNc2ncnc3ccc(-c4c(C)noc4C)cc23)c1`, the inhibition is 19.3%.

In the case of `O=C(N/N=C/c1cc(Br)ccc1O)c1ccncc1`, the inhibition was 26.4%.

With `COc1ccc(-c2c[n+]3c(n2-c2ccccc2)CCCCC3)cc1`, the inhibition was 17.3%.

As for `O=C(NCc1ccco1)c1ccc2c(c1)N(Cc1ccccc1)CCS2`, the inhibition is 3.44%.

For the compound `CCN(CC)S(=O)(=O)c1ccc(/C=C/C(=O)Nc2ccc(Br)cc2F)cc1`, the inhibition is 16%.

With `COc1cc(/C=C2\SC(N)=NC2=O)cc(OC)c1`, the inhibition was 34.7%.

As for `CC(C)c1ccc(/C=N/Nc2ccc(C(=O)O)cc2)cc1`, the inhibition is -72.5%.

With `CC(=O)c1c(C)oc2ccc(N(C(C)=O)S(=O)(=O)c3cccc4cccnc34)cc12`, the inhibition is 6.31%.

In the case of `Cn1c(/C=C/c2ccc(Cl)cc2Cl)c([N+](=O)[O-])c(=O)n(C)c1=O`, the inhibition was 47.2% (active).

Take `COc1ccc2[nH]c3c(c2c1)CCNC3=O`: the inhibition is 62.3% (active).

Regarding `CC(=O)NC(C)c1cc(Cl)c2cccnc2c1O` (stereo not given), the inhibition was 10.6%.

As to `Cn1c(=O)c2c(nc(NCc3ccco3)n2C/C=C/c2ccccc2)n(C)c1=O`, the inhibition was 18.6%.

Take `Cc1nc(N)nc(N)c1-c1ccc(Cl)c(Cl)c1`: the inhibition was 54.2% (active).

Turning to `COc1ccc(-c2cn[nH]c2-c2ccc(OC)cc2)cc1`, the inhibition is 38.7%.

Consider `COc1cccc(-c2nnc3sc(C4CCCCC4)nn23)c1`, for which the inhibition is 57.4% (active).

As for `OCCNc1c2ccccc2nc2ccccc12`, the inhibition was 5.64%.

As to `O=C(N/N=C/c1ccc(O)cc1O)/C(=C/c1ccccc1)CCO`, the inhibition is 31.7%.

Turning to `CCCCN(CCCC)c1ncnc2nc[nH]c12`, the inhibition is 36.2%.

Consider `COc1cccc(/C=N/NC(=O)c2cc(-c3cccn3C)n[nH]2)c1O`, for which the inhibition was 37.6%.

Turning to `COc1cccc(CN(C)C(=O)c2ccc(OCC(=O)Nc3cccc(C(F)(F)F)c3)c(OC)c2)c1`, the inhibition was 6.82%.

Turning to `Cc1[nH]ccc2cc3nc4ccccc4c3cc12`, the inhibition is 31.7%.

For `C[n+]1c2n(c3ccccc31)N=C(c1ccc(Br)cc1)CS2`, the inhibition is -14.8%.

In the case of `O=C(N/N=C/c1cc(Cl)cc(Cl)c1O)c1ccncc1`, the inhibition is 30.7%.

In the case of `C[n+]1c2n(c3ccccc31)N=C(c1ccccc1)CS2`, the inhibition was -2.14%.

Turning to `COc1cc(Cl)cc(/C=N\NC(=O)c2ccc3c(c2)OCO3)c1O`, the inhibition is 30.5%.

As to `O=C(NC1CCCCCCC1)C1c2ccccc2C(=O)N1Cc1cccs1` (stereo not given), the inhibition was 4.81%.

Test system in another assay: not listed separately
The experiment in a line: VP16 transactivation inhibitors, counter-screen for SRC1 inhibitor project, cell-based, luminescence, high throughput (AID 588824). The following applies: cell-based VP16 transactivation luciferase luminescence; at 3.6 µM; active compounds read high. A general note: Counterscreens check selectivity or assay interference.
With `COc1ccc(-n2c(=S)[nH]c3cc(C(=O)Nc4ccc(F)cc4)ccc3c2=O)c(OC)c1`, the inhibition is 44.6% (active).

`CC1CCc2c(sc(NC(=O)c3cccs3)c2C(=O)O)C1` (stereo not given): the inhibition is 54.1% (active).

With `Cc1nc2ccc(NC(=O)c3ccc(Cl)c(S(=O)(=O)N(C)c4ccccc4)c3)cc2s1`, the inhibition is 33.7% (active).

`CCCCNc1nc2c(c(=O)n(C)c(=O)n2C)n1Cc1cccc(OC)c1`: the inhibition is 26.6% (active).

Regarding `O=C(Nc1cccnc1)c1ccc(C(=O)Nc2cccnc2)cc1`, the inhibition is 20.4%.

Consider `CN(Cc1ccccc1)c1ncnc(N)c1[N+](=O)[O-]`, for which the inhibition was 30% (active).

With `CCn1ccnc1CN(C)Cc1cn[nH]c1-c1ccc(OC)c(F)c1`, the inhibition is 28% (active).

For the compound `CCCCC(=O)NC(c1ccc(C(C)C)cc1)c1ccc2cccnc2c1O` (stereo not given), the inhibition was 66% (active).

On to `CCCCCCCCCCCCCCCC[n+]1cccc2ccccc21`, for which the inhibition is 76% (active).

`O=C1CC(c2ccc3c(c2)OCO3)Sc2nc3ccccc3n21` (stereo not given): the inhibition was -73.2%.

In the case of `O=c1[nH]cc(F)c(=O)[nH]1`, the inhibition is 22.3%.

Consider `CC[n+]1ccccc1/C=C/c1ccc(N(C)C)cc1`, for which the inhibition was 40.1% (active).

In the case of `CC(=O)N1CCN(c2ncnc3ccccc23)CC1`, the inhibition was 26.3% (active).

For `Cc1cc(=O)[nH]c(Nc2cccc(C(F)(F)F)c2)n1`, the inhibition is 27% (active).

Turning to `COc1cccc(CNc2ncnc3ccc(-c4c(C)noc4C)cc23)c1`, the inhibition is -7.49%.

On to `O=C(N/N=C/c1cc(Br)ccc1O)c1ccncc1`, for which the inhibition was 39.9% (active).

As for `COc1ccc(-c2c[n+]3c(n2-c2ccccc2)CCCCC3)cc1`, the inhibition was 30.1% (active).

`O=C(NCc1ccco1)c1ccc2c(c1)N(Cc1ccccc1)CCS2`: the inhibition is 1.86%.

`CCN(CC)S(=O)(=O)c1ccc(/C=C/C(=O)Nc2ccc(Br)cc2F)cc1`: the inhibition was 41.9% (active).

In the case of `COc1cc(/C=C2\SC(N)=NC2=O)cc(OC)c1`, the inhibition is 18.9%.

Turning to `CC(C)c1ccc(/C=N/Nc2ccc(C(=O)O)cc2)cc1`, the inhibition was -51.3%.

For the compound `CC(=O)c1c(C)oc2ccc(N(C(C)=O)S(=O)(=O)c3cccc4cccnc34)cc12`, the inhibition is 18.4%.

Take `Cn1c(/C=C/c2ccc(Cl)cc2Cl)c([N+](=O)[O-])c(=O)n(C)c1=O`: the inhibition is 56.3% (active).

Regarding `COc1ccc2[nH]c3c(c2c1)CCNC3=O`, the inhibition is 33.7% (active).

Regarding `CC(=O)NC(C)c1cc(Cl)c2cccnc2c1O` (stereo not given), the inhibition was 2.16%.

As to `Cn1c(=O)c2c(nc(NCc3ccco3)n2C/C=C/c2ccccc2)n(C)c1=O`, the inhibition was 39.9% (active).

For `Cc1nc(N)nc(N)c1-c1ccc(Cl)c(Cl)c1`, the inhibition was 33.6% (active).

Turning to `COc1ccc(-c2cn[nH]c2-c2ccc(OC)cc2)cc1`, the inhibition was 33.8% (active).

`COc1cccc(-c2nnc3sc(C4CCCCC4)nn23)c1`: the inhibition was 26.4% (active).

`OCCNc1c2ccccc2nc2ccccc12`: the inhibition was 42.2% (active).

Consider `O=C(N/N=C/c1ccc(O)cc1O)/C(=C/c1ccccc1)CCO`, for which the inhibition was 24%.

For `CCCCN(CCCC)c1ncnc2nc[nH]c12`, the inhibition is 25.2%.

For the compound `COc1cccc(/C=N/NC(=O)c2cc(-c3cccn3C)n[nH]2)c1O`, the inhibition is 35.6% (active).

`COc1cccc(CN(C)C(=O)c2ccc(OCC(=O)Nc3cccc(C(F)(F)F)c3)c(OC)c2)c1`: the inhibition was 35.6% (active).

As to `Cc1[nH]ccc2cc3nc4ccccc4c3cc12`, the inhibition was 39.4% (active).

With `C[n+]1c2n(c3ccccc31)N=C(c1ccc(Br)cc1)CS2`, the inhibition is 30.4% (active).

Take `O=C(N/N=C/c1cc(Cl)cc(Cl)c1O)c1ccncc1`: the inhibition is 33.7% (active).

As for `C[n+]1c2n(c3ccccc31)N=C(c1ccccc1)CS2`, the inhibition is 35.1% (active).

With `COc1cc(Cl)cc(/C=N\NC(=O)c2ccc3c(c2)OCO3)c1O`, the inhibition was 33.6% (active).

For `O=C(NC1CCCCCCC1)C1c2ccccc2C(=O)N1Cc1cccs1` (stereo not given), the inhibition is 9.14%.
